In the library only some 19% were active in any assay of this set; here they are far more common.
TDP1 cell noCPT: qHTS for Inhibitors of human tyrosyl-DNA phosphodiesterase 1 (TDP1): qHTS in cells in absence of CPT | 15% of 420,000 active | DT40 Tdp1-/- hTDP1 cells, no CPT, ATP luminescence, 48 h | Potency, µM (highest dose often 46.2 µM), without a hit: at the top dose activity change, negative = growth inhibition, actives largely listed as inhibitors | AID 686978, 2013; also: nearly all actives have a fitted effect of over 55% in size
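Chicken DT40 Tdp1-/- cells complemented with human TDP1, screened without camptothecin (DMSO vehicle only), 400 cells/well. Compounds pin-transferred, cells incubated at 37 °C for at least 48 hr. Growth read as ATP-dependent luminescence (CellTiter-Glo, 30 min at RT).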
KB-3-1 tox: qHTS assay for MDR1-selective chemotherapeutics: Primary screen using the parental adenocarcinoma cell KB-3-1. KB-3-1 viability, CellTiter-Glo ATP luminescence, 72 h. Potency, µM (titrated, usually from 46.1 µM), most hits filed as cytotoxic. 1.4% of 400,000 active. AID 1347075, 2019; also: nearly all actives have a fitted effect of over 60% in size
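Cytotoxicity in the drug-sensitive parental line KB-3-1 was scored as loss of CellTiter-Glo luminescence following 72 h incubation with compound. Values come from curve fitting of normalized concentration-response data.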
HT1080NT lethal: qHTS for induction of synthetic lethality in tumor cells producing 2HG: qHTS for the HT-1080-NT fibrosarcoma cell line; HT-1080-NT fibrosarcoma viability, CellTiter-Glo ATP luminescence, 48 h; Potency, µM (titrated, usually from 46.1 µM), inactives show at the highest dose activity, negative = less viability, hits mostly cytotoxic; 1.6% of 360,000 active;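 also: NT is the 2HG producing partner of a matched IDH1 knockdown line; 0% = DMSO-treated cells and -100% = media-only wells without cells; nearly all actives have a fitted effect of over 55% in size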
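Viability of the 2HG-overproducing fibrosarcoma line after 48 hours of compound exposure at 37 degrees C was determined by luminescence with CellTiter-Glo, and concentration-effect curves were then fitted and categorized.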
KB-V1 MDR tox: qHTS assay for MDR1-selective chemotherapeutics: Primary screen using the drug-selected MDR subline cells KB-V1 | KB-V1 MDR cells viability, CellTiter-Glo, 72 h | Potency, µM (series often up to 46.1 µM), usual class: cytotoxic | 3.4% of 400,000 active; also: nearly all actives have a fitted effect of over 60% in size
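Potencies derive from concentration-effect curves fitted to normalized luminescence (CellTiter-Glo) of KB-V1 cells treated for 72 h at 37 degrees C in phenol-red-free DMEM containing 10% FBS.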
HT1080 IDH1KD tx: qHTS for induction of synthetic lethality in tumor cells producing 2HG: qHTS for the HT-1080-IDH1KD cell line; HT-1080 IDH1 knockdown viability, ATP luminescence, 48 h; Potency, µM (top dose mostly 46.1 µM), without a hit: top-dose activity, negative = toxicity, usual class: cytotoxic; 2% of 360,000 active; AID 686971, 2013;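 also: 0% = DMSO wells and -100% = cell-free medium wells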
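Luminescent ATP read-out (CellTiter-Glo, 10 min at room temperature) after 48 h compound exposure at 37 °C gave viability of IDH1-knockdown HT-1080 cells. Activity was normalised to DMSO and cell-free wells, then fitted as concentration-response curves.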
DT40 TDP1 CPT: qHTS for Inhibitors of human tyrosyl-DNA phosphodiesterase 1 (TDP1): qHTS in cells in presence of CPT. chicken DT40 Tdp1-/-;hTDP1 cells + 20 nM CPT, ATP luminescence, 48 h. Potency, µM (doses to about 46.2 µM), without a hit: top-dose activity change, negative = growth inhibition, usual class: inhibitors. 12% of 420,000 active. AID 686979, 2013; also: nearly all actives have a fitted effect of over 55% in size
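Chicken DT40 Tdp1-/- cells complemented with human TDP1, 400 cells/well, exposed to compounds plus 20 nM camptothecin for at least 48 h at 37 C; viability read as ATP content by CellTiter-Glo luminescence.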
* = called active by the depositor; [ ] = dose if it differs, or a comment. Calls follow the shape of the dose curve; as a rule, active = well fitted curve in the direction sought with a large enough effect; inconclusive = small, poorly fitted or top-dose-only effect, or another doubt; inactive = no such curve, though single readings can be large; an effect the other way counts as inactive or inconclusive. Unless noted, % is scaled to controls: 0 for no effect and ±100 for the full control effect; potency is read from the fitted curve at half-maximal effect.

Results for CC1(C(=O)NCCc2c[nH]c3ccccc23)CCN1CC1CCCCC1 (centres undefined) ?
TDP1 cell noCPT: inconclusive; KB-3-1 tox: inactive; HT1080NT lethal: 6%; KB-V1 MDR tox: inactive; HT1080 IDH1KD tx: 6%; DT40 TDP1 CPT: inconclusive

How did Cc1cccc(N2CCN(C(=O)C3CCN(S(=O)(=O)c4c(C)noc4/C=C/c4ccccc4F)CC3)CC2C)c1 (centres undefined) do in these assays?
TDP1 cell noCPT: 6.5µM*; DT40 TDP1 CPT: 10µM*

Results for O=C(C[N+]1(CC(O)c2ccccc2)CCOCC1)c1ccccc1 (centres undefined) ?
TDP1 cell noCPT: -12%; KB-3-1 tox: inactive; KB-V1 MDR tox: inactive; DT40 TDP1 CPT: 1%

Results for CCOc1ccc(CCNC(c2nnc(-c3ccccc3)o2)c2ccccc2Cl)cc1OCC (centres undefined) ?
TDP1 cell noCPT: 15µM*; KB-3-1 tox: inconclusive; KB-V1 MDR tox: inactive; DT40 TDP1 CPT: 15µM*

Results for CCOc1cc(C(=O)Nc2ccc3nc(Nc4cccc(Cl)c4)cc(C)c3c2)cc(OCC)c1OCC ?
TDP1 cell noCPT: 6.5µM*; KB-3-1 tox: inactive; KB-V1 MDR tox: inactive; DT40 TDP1 CPT: 4.6µM*

What do the screens show for `COc1ccc(-n2ccn(CC(=O)NCc3ccc(C)cc3)c(=O)c2=O)cc1OC`?
TDP1 cell noCPT: -3%; DT40 TDP1 CPT: -3%

Results for CCCCNc1ccc(C(CC(N)=O)NC(=O)c2cc(C)cc(C)c2)cc1[N+](=O)[O-] (centres undefined) ?
TDP1 cell noCPT: -9%; KB-3-1 tox: inactive; HT1080NT lethal: 15%; KB-V1 MDR tox: inactive; HT1080 IDH1KD tx: 9%; DT40 TDP1 CPT: 1%

Results for Cc1ccc2[nH]c(CN3CCC(CO)(CC4CCCCO4)CC3)c(C)c2c1 (centres undefined) ?
TDP1 cell noCPT: inconclusive; KB-3-1 tox: inactive; HT1080NT lethal: inconclusive; KB-V1 MDR tox: inconclusive; HT1080 IDH1KD tx: 13µM*; DT40 TDP1 CPT: inconclusive

What do the screens show for `COc1ccc(Cl)cc1NC(=O)CN(C)C(=O)CN1C(=O)NC(C)(C)C1=O`?
TDP1 cell noCPT: -13%; HT1080NT lethal: 0%; HT1080 IDH1KD tx: 0%; DT40 TDP1 CPT: 3%

Results for COc1cc(C(=O)Nc2ccc3c(c2)Cc2ccccc2-3)cc(OC)c1OC ?
TDP1 cell noCPT: inconclusive; KB-3-1 tox: inactive; HT1080NT lethal: -2%; KB-V1 MDR tox: inactive; HT1080 IDH1KD tx: -13%; DT40 TDP1 CPT: -22%

What do the screens show for `CCN(CC)c1ccc(NC(=O)c2ccccc2F)cc1`?
TDP1 cell noCPT: 23µM*; KB-3-1 tox: 16µM*; HT1080NT lethal: inconclusive; KB-V1 MDR tox: inconclusive; HT1080 IDH1KD tx: 16µM*; DT40 TDP1 CPT: inconclusive

What do the screens show for `COc1ccccc1-c1nc2ccccc2nc1-c1ccccc1`?
TDP1 cell noCPT: inconclusive; KB-3-1 tox: inactive; HT1080NT lethal: -1%; KB-V1 MDR tox: inactive; HT1080 IDH1KD tx: -1%; DT40 TDP1 CPT: 18µM*

Results for N=c1c2c(n(Cc3ccccc3)c3c1CCC3)CCC2 ?
TDP1 cell noCPT: 0.58µM*; KB-3-1 tox: inconclusive; HT1080NT lethal: inconclusive; KB-V1 MDR tox: inactive; HT1080 IDH1KD tx: inconclusive; DT40 TDP1 CPT: 1.6µM*

Results for COc1cc(NC(=O)Cn2c(=O)n(Cc3ccccc3)c(=O)c3oc4ccccc4c32)cc(OC)c1 ?
TDP1 cell noCPT: -12%; KB-3-1 tox: inactive; KB-V1 MDR tox: inactive; DT40 TDP1 CPT: -4%
